Measurements taken from the supplement of paper PMC11417369.
In all, about 25,000 sequences were measured (“ln(normalized median fluorescence intensity)”: median about 9.7, highest 2% from about 11 on). The sample holds the highest values, similar sequences and a random draw of the others, so the mix is not that of the screen.

tested on: PfAP2-HC AP2 domain (GST-tagged); assay: gcPBM binding intensity (ln(normalized median fluorescence intensity)); higher = stronger DNA binding
Summary of the method: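 Plasmodium falciparum DNA-binding domains carrying a GST tag were expressed in E. coli and applied for 1 h, at about 25 μg on average, to an Agilent 4 × 180k array. The array held primer-extended double-stranded 36-bp intergenic genomic probes together with negative controls, and binding took place in 1× PBS with 1% milk, 0.2 mg/ml BSA, 0.5% salmon testes DNA and 0.03% Triton X-100. An Alexa488 anti-GST antibody detected bound protein, and the array was scanned at 488 nm. Binding intensity is taken as the highest Masliner-normalised natural-log median intensity across replicate spots of either probe orientation.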

Sequence | gcPBM binding intensity (ln)
TTAAAAAAAAGACACACACACATACACATATTTATA [CACACA_site7535] | 11.2
ATAAACAGATCATATACATGCATATATGTAGAATAA [TGCATGCA_site157] | 9.82
AAAAAAAAAAGACACACACACACACGCATATACATA [CACACA_site7289] | 10.7
TTTATTTATTAATACACACACACACCCAGACAAAAT [CACACA_site4292] | 11.3
ATATACTATTATGTGTGTACATAATAATTTATTATA [XGTACX_site3776] | 9.75
AATATTTATAAATTTACACACACACCCGTGAACATA [CACACA_site1910] | 10.2
AATACAATTTTTAACACACACACAATAATACAGATA [CACACA_site4823] | 11.2
AATATAAAAATGTTTACACACACACCGAAATATATT [CACACA_site8800] | 11.2
TAAACAGACATATAAACACACATACATACATACATA [CACACA_site7215] | 10.2
TTAAATAAAATAAAAACATGCACACTTTATTTTTTT [TGCATGCA_site719] | 9.74
AGCATATTATCATATTGTACATATTATAATATATAT [XGTACX_site3907] | 9.69
GGTTCATAATATGGTTGTACATAAATATATATATAT [XGTACX_site7583] | 9.86
AAGAAATATTTATACACACACACAAACATATAAATA [CACACA_site6981] | 11.1
ATATATCTACAAATATGTACACACACACATATATAT [XGTACX_site1075] | 11.1
AAAAAATATATTAAGGCACACACATACATATATATA [CACACA_site9239] | 10.2
AGCACACCCACAAAAACACACACAAAGGTGTTCTTA [CACACA_site8355] | 10.5
AAAAAAATGAAACACACACACACATATATATATATA [CACACA_site1043] | 10.4
TATTATTATTTTATGGTGCAAAAAAAAAAAAAAAAA | 8.83
AAAAATAAAAGGTGTGCACACAAAAATATATATATA [CACACA_site8507] | 10.5

Sequence | gcPBM binding intensity (ln)
ACAAAGTTTATAGAACGTACATACTTACACATATTT [XGTACX_site556] | 9.73
CATTATAAGAGACACACACACATATATAAATATGTA [CACACA_site6621] | 10.9
CATATAAATAAATACACACACACACGCCTTATAATT [CACACA_site7830] | 11.6
GATATATATTAATATACACACACACCGATATATATA [CACACA_site8462] | 10.2
CAATCATGGTTTTACACACACATGCATGTGAAAATT [CACACA_site4870] | 9.8
TTTTTTTTTTTTGTAGTGCAAATTAAAAATATATGT | 9.39
TATATATATGGACACACACACATATATATATATTTT [CACACA_site5409] | 10.3
AATAAACATAAATACACACACAAAAAAAAAAACATA [CACACA_site4396] | 10.3
CACCCACACCAACACACACACATATATAATATATAT [CACACA_site595] | 10.6
AATATAAGGATATATACACACATAAATACATACATA [CACACA_site7859] | 9.99
TTATTTATTCTATGTGCATGTTATTTTTTTTTTTCG [TGCATGCA_site262] | 9.73
ATAATCCTTGGACACACACACACACTAGTAAATAAA [CACACA_site4423] | 11.3
ATGAAAAAATTTATATGTACTTAAAATATAATCATA [XGTACX_site1228] | 9.33
AAAATACATAGACACACACACACACGGATATAAATA [CACACA_site7643] | 11.2
TATATTATATTATACATACACACCCATATAATATGT [CACACA_site869] | 10.1
TAAATCCGCACGCACACACACATATTAATAAAAAAA [CACACA_site7800] | 10.5
ACTTTTTAATATTTTAGTACACAGTAATTCTTACTA [XGTACX_site1425] | 9.75
GTTATAAATAAATATACACACATATATAAAATACAT [CACACA_site7146] | 9.97
GGTATATTAAAATAGGTGCATAAAACTAAGAGAAAA [GTGCAC_site9781] | 9.73

Sequence | gcPBM binding intensity (ln)
AAATAGCCAAAAATCATGCACACCTAAAAAAAAAAA [CACACA_site2572] | 9.77
AAAAAAAAAAAAAACACACATACACGCCCACCCATA [CACACA_site3391] | 10.4
GCGAAATATTATTATAGTATACAAATACTTCTATGA [CACACA_negctrl_site197] | 9.51
ATATATTTATATATATGTACATATTATGTTAAGAAA [XGTACX_site1111] | 9.69
CTTTCGGTTGGAGAGGTGCGCTTCTCCTTTATAATA | 9.61
TTTTCTTGACCTATTATTCTTCTCATAGTATAATAT [GTGCAC_negctrl_site641] | 9.62
AACTTGTATTTATACACACACACACTGTCTTTTTTT [CACACA_site7009] | 10.5
ACAATATGTATATATATATATATGCAAATGTATAAA [CACACA_negctrl_site53] | 9.78
GGAAGGATATAACATACACACACACCCATATATATA [CACACA_site9376] | 10.3
AAGTTAGTATTCTGCTGTACTTCTATATATAAGTGT [XGTACX_site7678] | 9.61
TGGAAAATTATAAGGTGTACATATAAGCTATTATAT [XGTACX_site118] | 9.63
TGAAAATGGGAACCGTGTACAGGGCAGTTATAGGGG [XGTACX_site2950] | 9.87
TGGGAGCACAGACACACACACACACCGATATATATA [CACACA_site8001] | 11.3
AAAGGATGTAATATAAACATATATATGTATATATAT [TGCATGCA_negctrl_site347] | 9.79
AACAAATACAGACACACACACACACTAATAAAAAAA [CACACA_site8067] | 11.6
GTGTAATTTATTGTGTTGCACTTTTTTTTTTTTTTT [GTGCAC_site9644] | 9.84
GATTATTTTATAAGTACACACATTTATCTATAATAA [CACACA_site7256] | 9.69
ATGTTTTATAAAAGGCGTACACATATGCTTAAGTAA [XGTACX_site6232] | 9.71
AAACAAAAAAAATAAGCACACATATATATATATATA [CACACA_site8173] | 9.7
